Data as given in publication PMC5540273 (PLoS ONE, 2017).
Values joined by “and” are separate entries in the source; they are usually repeats but may differ in a detail not shown here. Equal entries are not always repeated. Where two headings read alike, the source gives them in different places.

Tests used:
CDK4 = details: n = 1
CDK5 = details: concentration: 1 μM, replicates: in singlicate; n = 1
CDK7 = details: n = 1
CDK8 = details: concentration: 1 μM, replicates: in singlicate; n = 1
CDK9 = details: n = 1
CDKL1 = details: concentration: 1 μM, replicates: in singlicate; n = 1
CDKL2 = details: n = 1
CDKL3 = details: concentration: 1 μM, replicates: in singlicate; n = 1
CDKL5 = details: concentration: 1 μM, replicates: in singlicate; n = 1
CHEK1 = details: n = 1
[1] = concentration: 1 μM, replicates: in singlicate
[2] = concentration: 1 μM,replicates: in singlicate, 1 µM
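Further: KINOMEscan kinase panel screen.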

Row | Compound | %Inh (CDK4; [1]) [%] | %Inh (CDK5) [%] | %Inh (CDK7; [1]) [%] | %Inh (CDK8) [%] | %Inh (CDK9; [1]) [%] | %Inh (CDKL1) [%] | %Inh (CDKL2; [1]) [%] | %Inh (CDKL3) [%] | %Inh (CDKL5) [%] | %Inh (CHEK1; [1]) [%] | %Inh (CDK4; [2]) | %Inh (CDK7; [2]) | %Inh (CDK9; [2]) | %Inh (CDKL2; [2]) | %Inh (CHEK1; [2])
1 | Cc1cccc(-c2nc(Nc3ccc4[nH]ncc4c3)c3ccccc3n2)n1 [GW857175] | 0 | 3 | 8 | 0 | 0 | 0 | 7 | 4 | 18 | 4 | – | – | – | – | –
2 | Cc1cccc(-c2nc(-c3ccc(S(C)(=O)=O)cc3)sc2-c2ccnc(NCCc3ccccc3)c2)c1 | 0 | 9 | 2 | 15 | 1 | 14 | 13 | 10 | 23 | 0 | – | – | – | – | –
3 | Cl.c1ccc(-c2n[nH]cc2-c2ccnc(-c3ccc(CN4CCOCC4)cc3)c2)nc1 [GW776245] | 0 | 12 | 0 | 52 | 0 | 59 | 9 | 6 | 0 | 0 | – | – | – | – | –
4 | Cn1cncc1-c1ccc2ncnc(Nc3ccc(OCc4ccccc4)cc3)c2c1 [GW320571] | 0 | 3 | 0 | 29 | 0 | 0 | 19 | 0 | 0 | 15 | – | – | – | – | –
5 | O=C(Nc1ccc2c(c1)OCO2)NC1CCN(c2ccnc(Nc3ccc(F)cc3)n2)C1 (stereo not shown) [GSK1379724] | 0 | 0 | 0 | 33 | 0 | 0 | 49 | 0 | 3 | 0 | – | – | – | – | –
6 | Cn1ccc2ncnc(Oc3cccc(C(=O)Nc4ccccc4)c3)c21 | 0 | 16 | 4 | 22 | 1 | 0 | 13 | 0 | 0 | 0 | – | – | – | – | –
7 | COC(=O)c1c(-c2ccccc2)c2cc(C(=O)O)ccc2c(=O)n1Cc1ccccc1 | 0 | 0 | 0 | 13 | 0 | 0 | 6 | 4 | 21 | 0 | – | – | – | – | –
8 | Cn1ccc2ncnc(Oc3ccc(NC(=O)Nc4ccccc4)cc3)c21 | 0 | 0 | 13 | 12 | 9 | 36 | 2 | 0 | 17 | 1 | – | – | – | – | –
9 | Cc1cccc(-c2nc(Nc3cccc(C(N)=O)c3)c3ccccc3n2)n1 [GW876019] | 0 | 0 | 8 | 36 | 0 | 36 | 13 | 0 | 1 | 0 | – | – | – | – | –
10 | Cc1cc(-c2ccc3c(c2)CC[C@@H](N[C@@H](C)c2ccccc2)C3)cnc1N.Cl [GW412617] | 26 | 4 | 0 | 14 | 0 | 0 | 18 | 0 | 0 | 14 | – | – | – | – | –
11 | Cn1ccc2ncnc(Oc3ccc(Nc4nc5ccccc5[nH]4)cc3)c21 | 0 | 0 | 0 | 6 | 0 | 18 | 0 | 11 | 0 | 0 | – | – | – | – | –
12 | COc1ccccc1-c1ccc2c(NC(=O)C3CC3)n[nH]c2n1 [SB-711239] | 33 | 0 | 0 | 44 | 0 | 18 | 23 | 20 | 3 | 11 | – | – | – | – | –
13 | O=S(=O)(c1ccc(-c2ccnc3[nH]ccc23)cc1)N1CCCC1 [GSK846226] | 0 | 0 | 2 | 0 | 0 | 7 | 5 | 0 | 4 | 0 | – | – | – | – | –
14 | CSc1nn2c(=O)cc(N3CCOCC3)nc2n1Cc1cccc(C(F)(F)F)c1C [GSK2363608] | – | 0 | – | 0 | – | 0 | – | 0 | 0 | – | 15% and 0% | 7% and 0% | 7% and 0% | 17% and 30% | 4% and 11%
15 | Clc1cc(Cl)cc(Nc2ccnc(Nc3cc(Cl)cc(Cl)c3)n2)c1 [GSK175726] | 11 | 0 | 5 | 0 | 13 | 11 | 32 | 0 | 0 | 0 | – | – | – | – | –
16 | CCn1c(-c2ccccn2)nc2cnccc21 [SB-736398] | 34 | 0 | 0 | 39 | 0 | 9 | 17 | 0 | 0 | 0 | – | – | – | – | –
17 | Nc1ncnc2[nH]c(-c3ccccc3)nc12 [AH5015] | 7 | 0 | 0 | 0 | 0 | 6 | 32 | 0 | 0 | 0 | – | – | – | – | –
18 | COc1cc2ncnc(Nc3ccc4nc(-c5ccccc5)[nH]c4c3)c2cc1OC.Cl [GW282450] | 20 | 0 | 0 | 0 | 0 | 1 | 7 | 0 | 1 | 0 | – | – | – | – | –
19 | CCn1c(-c2cccnc2O)nc2cnccc21 [SB-736715] | 4 | 0 | 0 | 33 | 0 | 13 | 0 | 10 | 0 | 0 | – | – | – | – | –
